Marburg entry inh – qHTS for inhibitors of binding or entry into cells for Marburg Virus; hit rate 1.8% among 300,000; Marburg virus pseudotyped entry inhibition, cell reporter; Potency, µM (top dose mostly 37.8 µM), inactives show at the top dose activity change, negative = inhibition, hits mostly inhibitors; calls by dose curve; tested in HEK293 cells
Lassa entry inh – qHTS for Inhibitors of binding or entry into cells for Lassa Virus | Lassa virus pseudotype entry inhibition, cell reporter | Potency, µM (titrated, usually from 37.9 µM), inactives show at the top dose activity change, negative = inhibition, most hits filed as inhibitors | hit rate 1.2% among 300,000 | AID 540256, 2011; calls by dose curve; tested in HEK293 cells; further: nearly all actives have a fitted effect of over 50% in size
FMDV antiviral – High Throughput Screening for Foot and Mouth Disease Virus Antivirals. FMDV antiviral cell-based qHTS. Potency, µM (highest dose often 57.9 µM), inactives show top-dose activity change, negative = inhibition, usual class: inhibitors. hit rate 1.2% among 410,000. AID 1159524, 2015; calls by dose curve; tested in HEK293T cells; further: read-out not given here; nearly all actives have a fitted effect of over 45% in size
Vaccinia mCherry – qHTS for Stage-Specific Inhibitors of Vaccinia Orthopoxvirus: mCherry Reporter Primary qHTS; Vaccinia virus mCherry reporter infection, fluorescence; Potency, µM (series often up to 36.5 µM), without a hit: at the top dose activity change, negative = inhibition, hits mostly inhibitors; hit rate 0.63% among 310,000; AID 720579, 2013; calls by dose curve; tested in A549 cells; further: nearly all actives have a fitted effect of over 35% in size
HCV inhibitor – qHTS Assay for Inhibitors of Hepatitis C Virus (HCV); Huh7.5.1 HCVcc-Cre infection, luciferase reporter, 44 h; Potency, µM (doses to about 41.8 µM), without a hit: at the highest dose activity change, negative = inhibition, most hits filed as inhibitors; AID 651820, 2012; hit rate 3.4% among 340,000; active means well fitted inhibition curve with a large enough effect; inconclusive means small, poorly fitted or top-dose-only effect, or another doubt; inactive means no such curve, though single readings can be large or run the other way
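After 44 h co-culture of compound, cells and HCVcc-Cre (~0.5 moi), substrate is added for 15 min at room temperature and luciferase measured over 15 sec. Cells were seeded at 1,000/well and pre-cultured 4 h.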
Vaccinia Venus – qHTS for Stage-Specific Inhibitors of Vaccinia Orthopoxvirus: Venus Reporter Primary qHTS; Vaccinia virus Venus reporter expression, fluorescence; Potency, µM (series often up to 36.5 µM), for the others: at the top dose activity change, negative = inhibition, usual class: inhibitors; hit rate 0.46% among 330,000; calls by dose curve; tested in A549 cells; further: nearly all actives have a fitted effect of over 30% in size
Numbers without * were called inactive; i = inactive; ? = inconclusive; · = no result shown; ! = not active in a repeat; [ ] = dose if it differs, or a comment. Compounds with a hit are over-represented: about 5.3% of the library has one in this group of screens. On the % scale 0 is the no-effect control and ±100 the full control effect; potency means the concentration at half of the fitted maximal effect.

SMILES	Marburg entry inh	Lassa entry inh	FMDV antiviral	Vaccinia mCherry	HCV inhibitor	Vaccinia Venus
O=C(NCCc1csc(-c2ccc(Cl)cc2)n1)c1ccco1	·	-22%[46.1 µM]	?	-15%	11µM*	4%
CCCC[n+]1c(/C=C/c2c(OC)cc(OC)cc2OC)ccc2ccccc21	·	·	·	10µM*	·	126%
NC(=S)NN=C1c2cc(Cl)ccc2-c2c1cc(Cl)cc2[N+](=O)[O-]	-24%	0%	20µM*	-16%	?	-17%
CN(C)CCCN(C(=O)c1ccc2c(c1)CCCC2)c1nc2ccc(F)cc2s1	?	16µM*	-6%	?	7.9µM*	?
O=C(N/N=C/c1cc([N+](=O)[O-])ccc1O)c1c[nH]c2ccccc12	·	·	-17%	?	-17%	-3%
COc1cc(NC(=O)c2cc(Cl)nnc2Cl)cc(OC)c1OC	·	·	-11%	·	-3%	·
CCN(CC)CCN(C(=O)c1ccc2c(c1)CCCC2)c1nc2ccc(F)cc2s1	?	12%[46.1 µM]	-19%	-3%	?	-15%
Cc1cnc(-n2ncc(C(=O)NCCN3CCOCC3)c2C(C)C)nc1-c1ccc(F)cc1	·	·	9%	-3%	·	-2%
CCCC(=O)Oc1c(Sc2ccc(Cl)cc2)c(C)nn1-c1ccccc1	14%[46.1 µM]	0%[46.1 µM]	-29%	-16%[7.34 µM]	·	-5%[7.34 µM]
O=C(C1=C(C(=O)N(C2CCCCC2)C2CCCCC2)CCCC1)N1CCCCC1	-9%	·	·	·	·	·
O=c1oc2ccccc2cc1-c1cn2cccnc2n1	?	?	14%	·	-9%	·
COc1cccc(CNC(=O)CSc2nc(=O)[nH]c3c2CCC3)c1	·	9%[46.1 µM]	-24%	0%[7.34 µM]	·	-1%[7.34 µM]
COCCCNC(=S)N1CCN(c2nc(-c3ccccc3)cs2)CC1	·	·	?	·	13µM*	·
COc1ccc(C(C)=O)cc1CSc1nnc(Nc2ccccc2)s1	18µM*	?	?	-14%	?	?
CC(C)C(NS(=O)(=O)c1cccc2nsnc12)C(=O)Nc1nc2ccc(Cl)cc2s1 (configuration not stated)	2%	·	?	-25%	11%	?
N#Cc1cccc(NC(=O)C2CCN(c3ncccn3)CC2)c1	-2%[46.1 µM]	17%[46.1 µM]	-15%	-1%	·	-5%
COc1ccc(OC)c(NC(=O)c2cc(-c3cc(C)ccc3O)n[nH]2)c1	?	?	17%	10µM*	-33%	11µM*
COc1ccc2[nH]c3c(NCCC4=CCCCC4)ncnc3c2c1	10µM*	?	-61%	?	2.8µM*	?
Cc1nn(C)c(C)c1/C=C/C(=O)c1ccc(Cl)cc1Cl	?	?	?	?	7.9µM*	?
CCOC(=O)c1c(N)n(CCCOC(=O)c2ccco2)c2nc3ccccc3nc12	?	?	?	?	11µM*	10µM*
CC1CCN(CCc2nc3cc(NC(=O)COc4ccc(Cl)cc4)ccc3n2C)CC1	·	·	-22%	-13%[7.34 µM]	11µM*	-4%[7.34 µM]
Cc1cc(NCc2ccccc2)c2ccccc2n1	·	·	?	·	11µM*	·
COc1ccc(NC(=O)c2ccco2)cc1NC(=O)c1cccc(OC(C)C)c1	?	10µM*	-8%	·	?	·
Cc1cc(C(=O)N/N=C/c2ccc([N+](=O)[O-])cc2)c2ccccc2n1	·	·	4%	·	-3%	·
CCc1cccc(NC(=O)Nc2ccc(Oc3ccc4nc(NC(=O)OC)[nH]c4c3)cc2)c1	·	13µM*	·	·	·	·
SMILES	Marburg entry inh	Lassa entry inh	FMDV antiviral	Vaccinia mCherry	HCV inhibitor	Vaccinia Venus
COc1cccc(-c2nnc(NC(=O)c3ccc4ncsc4c3)o2)c1	10µM*	1%	3%	-9%	?	-24%
Cc1ccc(NC(=O)c2ccc3c(c2)OCCO3)cc1	13µM*	4.5µM*	0%	·	-7%	-20%
COc1ccccc1CNc1ncnc2c1nc1n2CCCC1	?	?	-16%	2%	·	4%
O=C(/C=C/c1ccco1)Oc1cc(Br)cc(/C=N/NC(=O)c2ccccc2O)c1	?	11µM*	?	2.8µM*	?	?
CC1(C)Oc2ccc3ccc(=O)oc3c2/C(=C/NC2CCCCC2)C1=O	?	?	0%	?	10µM*	-21%
COc1ccc(NC(C)C(=O)Nc2cccc(S(=O)(=O)N3CCOCC3)c2)cc1OC (configuration not stated)	·	·	?	·	13µM*	·
COC(=O)[C@H](C)NC(=O)Nc1cccc(C(F)(F)F)c1	-2%	2%	-13%	·	11%	-1%
COc1ccccc1Cc1noc(-c2cc(Cl)ccc2OC)n1	3%	-17%	10%	i	7.1µM*	-9%
CCOC(=O)c1sc(N)c(C(=O)OCC)c1COC(=O)C1CC(=O)N(Cc2ccco2)C1 (configuration not stated)	-11%	10%	-12%	·	13µM*	-22%
CC(C)N1C(=O)/C(=C/c2nc3ccccc3c(=O)n2-c2ccccc2)c2ccccc21	?	10µM*	28µM*	-2%	?	-13%
COC(=O)c1cccc(CN2C(=O)C(C)Sc3cc(Cl)ccc32)c1 (configuration not stated)	·	·	17%	i	·	-18%
Cc1ccc(-c2nn(C)c(=O)c3ccccc23)cc1CNC(=O)c1ccccc1	?	11µM*	-19%	-9%	-7%	-14%
FC(F)Oc1ccc(-c2csc(NNC3=NCCCCC3)n2)cc1	?	?	28µM*	-7%	?	-13%
COc1ccc(Nc2cc(Nc3cc(OC)c(OC)c(OC)c3)ncn2)cc1	16µM*	-11%	?	-26%	?	-10%
COc1ccc(CCCC(=O)NCc2ccccc2)cc1C	-26%	8.2µM*	-23%	-23%	?	-27%
COc1ccc(C(=O)NCC2Cc3cc(C)cc(-c4cc(C(C)=O)ccc4F)c3O2)c(OC)c1OC (configuration not stated)	·	·	-18%	i	·	-11%

Compound activity (PubChem)
